This note sets out measurements from PubChem BioAssay.

In general, inhibition refers to how much of the control response was suppressed.

The subject of experiment [1] is TRPC4 beta (transient receptor potential cation channel C4), mouse. Briefly: activators of mouse TRPC4 channel, confirmation, cell-based, Fluo4 calcium, HEK293 TRPC4beta/mu-opioid, duplicates, 10 µM (AID 2426;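 active = fluorescence ratio normalized to control raised more than 50% in primary screen plus both repeat runs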). The note with it: Fluo4 calcium fluorescence, at 10 µM; hits give high values.
Experiment [2] deals with transient receptor potential cation channel C4 beta (TRPC4), mouse. Briefly: activators of mouse TRPC4 channel, confirmation, cell-based, second round, Fluo4, HEK293 TRPC4beta/mu-opioid, 1 µM (AID 2461;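 active = primary screen active and over 50% activation in each of two duplicate runs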). Conditions: Fluo4 calcium fluorescence, at 1 µM; hits give high values.
Experiment [3] relates to TRPC4 (transient receptor potential cation channel C4 beta), mouse. Briefly: positive allosteric modulators of mouse TRPC4, confirmation, cell-based, second round, Fluo-4, HEK293 TRPC4beta/mu-opioid, 1 µM (AID 2554;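 active = primary screen hit whose fluorescence ratio, in both repeats, exceeds the weak agonist control mean by 3 SD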). The note with it: DAMGO EC20, Fluo-4 calcium flux, at 1 µM; hits give high values. On the technique in general: Calcium flux is commonly read through the fluorescence of an indicator in the cells.

Experiment [4] has as its system TRPC4 beta (transient receptor potential cation channel C4), mouse. Briefly: positive allosteric modulators of mouse TRPC4, confirmation, cell-based, Fluo-4, HEK293 TRPC4beta/mu-opioid (AID 2555;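 active = primary screen hit whose calcium fluorescence ratio, in both repeats, exceeds the weak agonist control mean by 3 SD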). Conditions: DAMGO EC20, Fluo-4 calcium flux, at 10 µM; hits give high values.
Experiment [5] concerns the target Short transient receptor potential channel 4 (Mus musculus) (UniProt Q9QUQ5). Briefly: inhibitors of mouse TRPC4 channel, confirmation, cell-based, Fluo4, HEK293 TRPC4beta/mu-opioid (AID 2636;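 active = calcium signal cut by more than 3 SD below the full-agonist control yet still positive, in both repeats and the earlier primary screen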). The note with it: DAMGO, Fluo4 calcium flux, at 10 µM; hits give high values.
The target is the same in experiment [6]. Briefly: inhibitors of mouse TRPC4 channel, confirmation, cell-based, second round, Fluo4, HEK293 TRPC4beta/mu-opioid, 1 µM (AID 2637;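 active = calcium signal ratio cut to more than 3 SD under the fully stimulated control mean yet still positive, in both repeats and the primary screen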). Conditions: Fluo4 calcium flux, DAMGO, at 1 µM; hits give high values.
For experiment [7] the target is unchanged. In words: mouse TRPC4 channel activators, dose response, cell-based, HEK293 TRPC4/mu-opioid, Fluo-4 calcium (AID 434937).
For experiment [8] the target is unchanged. In words: TRPC4 positive allosteric modulators, dose response, cell-based, HEK293 TRPC4/mu-opioid, Fluo-4 calcium, EC20 DAMGO (AID 434941;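 active = earlier screen potentiator hit that boosts the TRPC4 ion channel at some dose, with a dose response; inactive = no potentiation, no dose response, or not a prior hit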;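 note: calcium entry triggered by an EC20 dose of DAMGO at the co-expressed mu-opioid receptor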).
For experiment [9] the target is unchanged. Briefly: mouse TRPC4 channel inhibitors, dose response, cell-based, HEK293 TRPC4/mu-opioid, Fluo-4 calcium (AID 434942;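 active = primary screen inhibitor hit that blocks the TRPC4 channel at some tested dose, yielding a dose curve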).
Experiment [10] addresses Short transient receptor potential channel 6 (Mus musculus) (UniProt Q61143). In words: inhibition of mouse TRPC6 channel, confirmation, selectivity assay for TRPC4 inhibitor project, cell-based, HEK293, membrane potential dye, duplicate (AID 434948;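 active = active in primary screen and both duplicates, each dropping signal beyond three positive-control SD with fluorescence still positive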). Conditions: HEK293 TRPC6, membrane potential dye fluorescence, at 10 µM, stimulated with maximal-effect acetylcholine; hits give high values.

The target is the same in experiment [11]. Briefly: activation of mouse TRPC6 channel, confirmation, selectivity assay for TRPC4 activator project, cell-based, HEK293, membrane potential dye, duplicate (AID 434950;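 active = membrane potential signal rise above negative control mean plus 3 SD in both duplicates, also active in the earlier TRPC4 screen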). The note with it: HEK293 TRPC6, membrane potential fluorescence, at 10 µM; hits give high values.
Experiment [12] has the same target. Briefly: TRPC6 potentiation by TRPC4 potentiator hits, confirmation, selectivity assay for TRPC4 potentiator project, HEK293 cells, membrane potential dye, duplicate (AID 434952;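 active = compound raising the membrane signal above positive-control mean plus 3 SD in both repeats, and a primary screen hit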). Conditions: HEK293 TRPC6, membrane potential dye fluorescence, at 10 µM, maximal acetylcholine added after compound; hits give high values.
Experiment [13] addresses Short transient receptor potential channel 4 (Mus musculus) (UniProt Q9QUQ5). Briefly: calcium flux activators in TRPC4/5HT1a cells, counter-screen for TRPC4 activator project, cell-based, second counter screen, HEK293 TRPC4/5HT1a, Fluo-4 (AID 434977;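 active = calcium signal rise above buffer-control mean plus 5 SD in both duplicates, and also a hit in the primary screen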). Conditions: Fluo-4 calcium flux, at 10 µM; hits give high values.
A short description of experiment [14]: calcium flux inhibitors in TRPC4/5HT1a cells, confirmation, counter-screen for TRPC4 inhibitor project, cell-based, second counter screen, HEK293 TRPC4/5HT1a, Fluo-4 (AID 434978;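 active = primary screen active whose calcium signal fell more than 3 SD beyond the full-serotonin control mean in both duplicate plates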;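 for outcome: serotonin given first at submaximal then at maximal dose after compound preincubation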). Conditions: Fluo-4 calcium flux, at 10 µM, serotonin added to trigger calcium flux; hits give high values.
The subject of experiment [15] is TRPC4 (mouse), co-expressed with 5HT1a in HEK293. Briefly: calcium flux potentiators in TRPC4/5HT1a cells, confirmation, counter-screen for TRPC4 potentiator project, cell-based, second counter screen, HEK293 TRPC4/5HT1a, Fluo-4 (AID 434979;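 active = signal rise over 3 SD above mean of control wells given weak agonist, in both repeats and first screen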). Conditions: Fluo-4 calcium flux, at 10 µM, serotonin added at its EC20 dose; hits give high values.
Experiment [16] is described as follows: calcium flux activation in mu-opioid HEK293 cells, confirmation, counter-screen for TRPC4 activator project, cell-based, HEK293 mu-opioid receptor line (AID 449723;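 active = hit in primary screen, with calcium signal over 5 SD above buffer well mean in both duplicates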;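 note: counter screen cells carry the mu-opioid receptor alone and lack TRPC4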). Conditions: Fluo-4 calcium fluorescence, at 10 µM; hits give high values.
Experiment [17] in a line: calcium flux enhancement in mu-opioid HEK293 cells, confirmation, counter-screen for TRPC4 allosteric potentiator project, cell-based, HEK293 mu-opioid receptor line (AID 449724;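 active = calcium signal rise more than 3 SD above the low-dose agonist control mean, in both duplicate plates and the primary screen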;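 note: HEK293 cells carrying mu-opioid receptor only with no TRPC4 channel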). The note with it: Fluo-4 calcium flux, at 10 µM, compound added before EC20 DAMGO stimulus; hits give high values.

SMILES strings stand for the structures. For part of these data: Results with a measured potency or affinity are listed apart. Calls of active or inactive are those of the source.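 Rule for the calls, unless noted: active = primary screen activator hit with a dose response curve and TRPC4 channel activation at any tested dose; inactive = no activation, no dose response, or not a primary hit.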

Short transient receptor potential channel 4 (Mus musculus), sequence (Q9QUQ5 whole entry, looked up): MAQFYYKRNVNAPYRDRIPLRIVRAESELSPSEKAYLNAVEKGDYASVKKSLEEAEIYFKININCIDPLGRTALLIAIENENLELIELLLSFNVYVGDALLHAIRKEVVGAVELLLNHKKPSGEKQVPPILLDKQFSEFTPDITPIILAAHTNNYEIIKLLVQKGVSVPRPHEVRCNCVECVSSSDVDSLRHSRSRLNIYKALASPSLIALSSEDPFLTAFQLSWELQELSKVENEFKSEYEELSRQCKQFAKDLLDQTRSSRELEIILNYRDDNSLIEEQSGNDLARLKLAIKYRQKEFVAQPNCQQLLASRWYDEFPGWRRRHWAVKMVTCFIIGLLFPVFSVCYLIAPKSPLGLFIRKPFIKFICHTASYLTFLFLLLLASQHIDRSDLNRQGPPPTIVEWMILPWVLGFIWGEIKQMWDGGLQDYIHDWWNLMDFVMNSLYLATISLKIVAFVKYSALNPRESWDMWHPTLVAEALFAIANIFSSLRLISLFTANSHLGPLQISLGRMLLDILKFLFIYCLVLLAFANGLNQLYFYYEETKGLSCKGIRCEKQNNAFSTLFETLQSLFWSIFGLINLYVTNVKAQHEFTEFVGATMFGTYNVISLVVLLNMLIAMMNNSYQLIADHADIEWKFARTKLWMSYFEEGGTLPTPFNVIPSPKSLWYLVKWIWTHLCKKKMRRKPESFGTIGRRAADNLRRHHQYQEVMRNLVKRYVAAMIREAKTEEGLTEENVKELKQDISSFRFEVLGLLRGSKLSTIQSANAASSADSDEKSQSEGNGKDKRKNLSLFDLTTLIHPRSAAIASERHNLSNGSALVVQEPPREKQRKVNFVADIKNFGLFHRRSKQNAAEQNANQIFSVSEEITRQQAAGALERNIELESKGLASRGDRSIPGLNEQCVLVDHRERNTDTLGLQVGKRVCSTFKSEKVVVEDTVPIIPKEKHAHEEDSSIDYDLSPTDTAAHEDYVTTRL
Short transient receptor potential channel 6 (Mus musculus), sequence (Q61143 whole entry, looked up): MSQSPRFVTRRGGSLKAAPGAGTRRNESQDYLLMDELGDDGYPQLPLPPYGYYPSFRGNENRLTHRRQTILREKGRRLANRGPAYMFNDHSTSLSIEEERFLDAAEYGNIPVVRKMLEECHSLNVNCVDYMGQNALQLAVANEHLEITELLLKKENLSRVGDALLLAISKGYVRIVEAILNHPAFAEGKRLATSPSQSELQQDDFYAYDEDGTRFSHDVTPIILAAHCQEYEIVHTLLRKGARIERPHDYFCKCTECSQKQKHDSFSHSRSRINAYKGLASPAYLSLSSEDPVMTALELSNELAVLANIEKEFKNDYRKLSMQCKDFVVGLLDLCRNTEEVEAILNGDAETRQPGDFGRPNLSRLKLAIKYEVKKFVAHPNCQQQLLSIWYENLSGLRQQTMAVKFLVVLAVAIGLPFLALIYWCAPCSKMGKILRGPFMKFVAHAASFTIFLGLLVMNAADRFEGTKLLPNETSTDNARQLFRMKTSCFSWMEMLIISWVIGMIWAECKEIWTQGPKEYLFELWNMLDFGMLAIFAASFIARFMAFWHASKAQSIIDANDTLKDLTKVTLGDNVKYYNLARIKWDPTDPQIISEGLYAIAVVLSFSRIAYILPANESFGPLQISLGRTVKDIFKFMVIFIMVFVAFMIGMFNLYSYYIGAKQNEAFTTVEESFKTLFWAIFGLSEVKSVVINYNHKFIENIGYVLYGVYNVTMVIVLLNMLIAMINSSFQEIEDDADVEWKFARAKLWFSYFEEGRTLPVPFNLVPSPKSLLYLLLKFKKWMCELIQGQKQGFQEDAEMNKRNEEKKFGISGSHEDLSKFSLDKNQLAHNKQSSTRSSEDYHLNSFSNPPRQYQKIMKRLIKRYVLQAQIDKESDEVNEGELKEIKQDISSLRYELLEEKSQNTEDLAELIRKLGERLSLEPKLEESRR

Turning to `O=C(NCc1ccccc1)c1ccc(S(=O)(=O)Nc2cccc(C(F)(F)F)c2)cc1`, the result in experiment [1], in experiment [2], in experiment [3], in experiment [5], in experiment [6] and in experiment [7] was inactive. Moreover, the outcome in experiment [8], in experiment [9], in [10], in [11], in [12] and in experiment [13] was inactive. The outcome in [14], in experiment [16] and in experiment [17] was inactive. Also, the potentiation in experiment [4] was 46% (active); in experiment [15] it was 44.3% (active).
Take `C/C(=N/Nc1ccnc2cc(Cl)ccc12)c1ccc(N)cc1`: the result in experiment [1], in [2], in experiment [3], in [4], in [5] and in experiment [6] was inactive. For the same compound, the outcome in [7], in [8], in [9], in experiment [10], in [11] and in experiment [12] was inactive. Moreover, the outcome in experiment [13], in experiment [14], in experiment [15], in experiment [16] and in [17] was inactive.
Regarding `CCCc1c(-c2ccc(O)cc2)nn(-c2ccc(O)cc2)c1-c1ccc(O)cc1`, the result in [1], in [2], in experiment [3], in [5], in experiment [6] and in experiment [7] was inactive. The result in experiment [8], in [9], in experiment [10], in [11], in experiment [12] and in experiment [13] was inactive. Moreover, the result in experiment [14], in [16] and in experiment [17] was inactive. The potentiation in experiment [4] is 20% (active); in [15], 23.9% (active).
Turning to `CCCc1ccc(OCc2ccc(C(=O)N3CCCC3)o2)cc1`, the result in experiment [1], in [2], in experiment [3], in experiment [5], in [6] and in experiment [7] was inactive. The outcome in experiment [8], in experiment [9], in experiment [10], in [11], in experiment [12] and in [13] was inactive. The result in experiment [14], in experiment [16] and in experiment [17] was inactive. In addition, the values for the potentiation in experiment [4] and in experiment [15] were 23% (active) and 31.2% (active), respectively.
For `CC(C)c1ccccc1NC(=S)NN(Cc1ccccc1)c1ccccc1`, the result in experiment [1], in experiment [2], in experiment [3], in [5], in [6] and in [7] was inactive. Moreover, the result in [8], in experiment [9], in experiment [10], in [11], in [12] and in [13] was inactive. The outcome in [14], in experiment [16] and in experiment [17] was inactive. For the same compound, the potentiation was 10% (active) in [4] and 43.9% (active) in experiment [15].
Turning to `CN(CC(=O)Nc1sc2c(c1C#N)CCCCC2)Cc1nc2ccccc2c(=O)[nH]1`, the outcome in [1], in [2], in [3], in experiment [4], in [5] and in [6] was inactive. Moreover, the result in experiment [7], in experiment [8], in experiment [9], in experiment [10], in experiment [11] and in experiment [12] was inactive. Besides, the result in experiment [13], in experiment [14], in experiment [15], in [16] and in [17] was inactive.
For `Cc1ccc(C(=O)NNC(=O)C2CSC3(C)CCC(=O)N23)cc1` (stereo not drawn), the outcome in experiment [1], in [2], in experiment [3], in [4], in experiment [5] and in experiment [6] was inactive. The outcome in [7], in experiment [8], in experiment [9], in [10], in [11] and in experiment [12] was inactive. Moreover, the outcome in experiment [13], in experiment [14], in [16] and in experiment [17] was inactive. For the same compound, in experiment [15], the potentiation was 7.03% (active).
Regarding `CCCCN(C)CCNC(=O)c1ccc(Cn2c(=S)[nH]c3ccc(Br)cc3c2=O)cc1`, the result in experiment [1], in [2], in [3], in experiment [5], in experiment [6] and in [7] was inactive. In addition, the outcome in [8], in experiment [9], in experiment [10], in [11], in [12] and in experiment [13] was inactive. Also, the result in experiment [14], in experiment [16] and in [17] was inactive. Further, the figures for the potentiation in [4] and in experiment [15] were 16% (active) and 33.5% (active), respectively.
Regarding `COC(=O)c1ccccc1NC(=O)CCC(=O)N1CC(C)Oc2ccc(C)cc21` (stereo not drawn), the result in experiment [1], in [2], in experiment [3], in [4], in experiment [6] and in experiment [7] was inactive. For the same compound, the result in experiment [8], in [9], in experiment [10], in experiment [11], in experiment [12] and in experiment [13] was inactive. Further, the result in experiment [15], in experiment [16] and in [17] was inactive. For the same compound, the results for the inhibition in experiment [5] and in experiment [14] were 75% (active) and 44% (active), respectively.
